Among the test systems are NCI-H23 lung; NCI-H226 lung; NCI-H322M lung; HOP-62 NSCLC; NCI-H460 lung; HOP-92 NSCLC; NCI-H522 lung; A549/ATCC NSCLC; 786-0 renal; COLO 205 colon; DU-145 prostate; K-562 leukemia; MALME-3M melanoma; MDA-MB-231 breast; RXF 393 renal; SF-268 CNS; SF-295 CNS; SF-539 CNS; UACC-257 melanoma; M14 melanoma.
Holding throughout (assay): NCI-60 one-dose screen, 48 h (100 = growth as untreated, 0 = no growth, -100 = all killed)
Holding throughout (conditions): 10 µM unless noted

The panel holds about 83,000 compounds, 20% with a hit somewhere; the sample as a whole holds those more often.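 Testing used 96-well plates and a 48-hour single-concentration exposure. Example: -40 means 40% of the starting cells died.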 A number with no mark means an inactive call. Active and inactive are the calls of the source. Rule for the calls: active = growth percent below 10; inactive = the rest.

On to `CC1=C(C(=O)OC(C)C)C(c2ccc(O)cc2)NC(=O)N1` (stereo not given), for which the growth in the assay on NCI-H23 lung is 101%; in the assay with NCI-H226 lung it was 105%; with NCI-H322M lung it was 106%; with HOP-62 NSCLC it was 99.4%; with NCI-H460 lung, 117%; in the assay on HOP-92 NSCLC it was 105%. Besides, the growth in the assay with NCI-H522 lung was 81.3%; in the assay on A549/ATCC NSCLC it was 101%; with 786-0 renal, 99.5%; in the assay with COLO 205 colon it was 114%; in the assay with DU-145 prostate, 111%; in the assay on K-562 leukemia, 98.5%. Further, the growth in the assay with MALME-3M melanoma was 102%; in the assay with MDA-MB-231 breast it was 101%; with RXF 393 renal, 104%; in the assay with SF-268 CNS it was 115%; in the assay with SF-295 CNS, 105%; in the assay on SF-539 CNS it was 101%. The growth in the assay with UACC-257 melanoma is 96.5%; in the assay on M14 melanoma it was 99.8%.
As for `COc1cc2cc(C(=O)N3C[C@@H](CCl)c4c3cc(OC(=O)N(CCC(=O)N3CCN(C)CC3)C3CCCCC3)c3ccccc43)[nH]c2c(OC)c1OC`, the growth in the assay on NCI-H23 lung was -86.8% (active); in the assay with NCI-H226 lung it was -11.1% (active); in the assay with NCI-H322M lung it was -28.6% (active); in the assay with HOP-62 NSCLC it was -55.7% (active); with NCI-H460 lung, -73.1% (active); with HOP-92 NSCLC, -71% (active). Further, the growth in the assay on NCI-H522 lung was -82% (active); with A549/ATCC NSCLC, -24.1% (active); with 786-0 renal, -96% (active); in the assay with COLO 205 colon it was -66.7% (active); in the assay with DU-145 prostate, -73.5% (active); in the assay with K-562 leukemia it was -20.6% (active). Further, the growth in the assay on MALME-3M melanoma is -97.6% (active); with MDA-MB-231 breast, -61.4% (active); with RXF 393 renal, -93.3% (active); with SF-268 CNS, -41.5% (active); in the assay on SF-295 CNS, -68.3% (active); with SF-539 CNS it was -93% (active). In addition, the growth in the assay with UACC-257 melanoma was -78.6% (active); in the assay on M14 melanoma it was -84.5% (active).
As to `O=C(N/N=C/c1occc1Br)c1[nH]c2ccc(Br)cc2c1-c1ccccc1`, the growth in the assay with NCI-H23 lung is -100% (active); in the assay with NCI-H226 lung, -82.5% (active); in the assay with NCI-H322M lung, -81.2% (active); with HOP-62 NSCLC, -69.1% (active); in the assay with NCI-H460 lung, -86.2% (active); with HOP-92 NSCLC, -74.1% (active). In addition, the growth with NCI-H522 lung is -86.9% (active); with A549/ATCC NSCLC, -41.7% (active); in the assay on 786-0 renal, -76.6% (active); in the assay with COLO 205 colon, -73.5% (active); in the assay on DU-145 prostate, -78.4% (active); in the assay with K-562 leukemia it was 6.6% (active). In addition, the growth is -94.9% (active) in the assay on MALME-3M melanoma; -83.1% (active) with MDA-MB-231 breast; -88.2% (active) in the assay with RXF 393 renal; -65.9% (active) in the assay with SF-268 CNS; -91.2% (active) in the assay on SF-295 CNS; -100% (active) in the assay with SF-539 CNS. The growth in the assay with UACC-257 melanoma is -68.2% (active); with M14 melanoma, -84.5% (active).
With `O=C1Nc2cc(-c3ccc(NS(=O)(=O)c4ccc(-c5ccccc5)cc4)cc3)ccc2/C1=C/c1ccc[nH]1`, the growth was 4.1% (active) in the assay on NCI-H23 lung; 66.5% with NCI-H226 lung; 47.3% in the assay with NCI-H322M lung; 75.9% in the assay with HOP-62 NSCLC; 3.38% (active) in the assay with NCI-H460 lung; 16.1% in the assay on HOP-92 NSCLC. In addition, the growth in the assay with NCI-H522 lung was -11.8% (active); in the assay with A549/ATCC NSCLC, 10.5%; with 786-0 renal, 58.4%; in the assay on COLO 205 colon, 0.446% (active); with DU-145 prostate, -11.5% (active); with K-562 leukemia, 18.8%. Moreover, the growth is 50% with MALME-3M melanoma; 63.9% with MDA-MB-231 breast; -37.3% (active) in the assay on RXF 393 renal; 75.8% in the assay on SF-268 CNS; 30.9% with SF-295 CNS; 37.4% with SF-539 CNS. Moreover, the growth was 58.9% with UACC-257 melanoma and 38% with M14 melanoma.
Regarding `O=C(NC(=S)N1CCN(c2ncnc3c2cnn3-c2ccccc2)CC1)c1ccc(F)cc1`, the growth in the assay with NCI-H23 lung was 77.5%; in the assay on NCI-H226 lung, 84.9%; with NCI-H322M lung it was 75.8%; in the assay on HOP-62 NSCLC it was 70.6%; in the assay on NCI-H460 lung, 43.8%; in the assay with HOP-92 NSCLC it was 67.9%. In addition, the growth in the assay on NCI-H522 lung was 57.6%; in the assay on A549/ATCC NSCLC, 76.2%; with 786-0 renal, 98.6%; with COLO 205 colon it was 90.4%; in the assay with DU-145 prostate it was 86.4%; in the assay on K-562 leukemia, 51.3%. Further, the growth with MALME-3M melanoma is 78.1%; in the assay on MDA-MB-231 breast, 84.2%; with RXF 393 renal, 77%; in the assay on SF-268 CNS, 80.2%; with SF-295 CNS, 69.3%; in the assay on SF-539 CNS it was 73.8%. Also, the growth in the assay with UACC-257 melanoma is 89%; in the assay on M14 melanoma it was 86.8%.
Take `CCCCCCCCc1ccc(C(=O)Nc2cccc(O)c2)cc1`: the growth in the assay with NCI-H23 lung is 78.9%; with NCI-H226 lung, 67.8%; in the assay on NCI-H322M lung, 95.9%; in the assay on HOP-62 NSCLC it was 101%; in the assay on NCI-H460 lung, 90.5%; in the assay with HOP-92 NSCLC, -4.35% (active). The growth in the assay on NCI-H522 lung is 23%; in the assay with A549/ATCC NSCLC, 90.3%; in the assay with 786-0 renal, 73.5%; in the assay on COLO 205 colon, 121%; with DU-145 prostate, 80.1%; in the assay on K-562 leukemia it was 22.6%. The growth was 77.1% with MALME-3M melanoma; 78.9% in the assay on MDA-MB-231 breast; 86.6% in the assay with RXF 393 renal; 93.1% in the assay with SF-268 CNS; 75% in the assay with SF-295 CNS; 79.7% with SF-539 CNS. Further, the growth in the assay on UACC-257 melanoma is 79.3%; in the assay on M14 melanoma it was 76.4%.
As for `COc1ccc(-c2cc(-c3cc(OC)c(OC)c(OC)c3)[nH]c(=O)c2C#N)cc1`, the growth with NCI-H23 lung was 86%; in the assay on NCI-H226 lung, 23.4%; with NCI-H322M lung, 5.73% (active); in the assay on HOP-62 NSCLC it was 12.9%; in the assay on NCI-H460 lung it was 52.4%; in the assay with HOP-92 NSCLC it was -33.5% (active). Further, the growth was 50.6% with NCI-H522 lung; 59.3% in the assay with A549/ATCC NSCLC; -65.4% (active) in the assay with 786-0 renal; 130% with COLO 205 colon; 93% in the assay on DU-145 prostate; 79.1% in the assay with K-562 leukemia. The growth with MALME-3M melanoma is 29.7%; in the assay on MDA-MB-231 breast, 1.65% (active); in the assay with RXF 393 renal it was 14.6%; with SF-268 CNS, 54.3%; in the assay with SF-295 CNS, 59.1%; in the assay on SF-539 CNS it was -18.3% (active). In addition, the growth in the assay with UACC-257 melanoma was 96.4%; with M14 melanoma it was 96.7%.
Regarding `COc1ccc(-c2nc3ccc(-c4nnc(SCC(=O)Nc5ccc(/C(C)=N\O)cc5)o4)cc3[nH]2)cc1`, the growth was 42.6% with NCI-H23 lung; 77.5% in the assay with NCI-H226 lung; 46.5% in the assay with NCI-H322M lung; 77% in the assay with HOP-62 NSCLC; 59.1% with NCI-H460 lung; 104% in the assay on HOP-92 NSCLC. For the same molecule, the growth was 40.1% in the assay on NCI-H522 lung; 74.2% in the assay with A549/ATCC NSCLC; -62.1% (active) with 786-0 renal; 107% in the assay on COLO 205 colon; 71.7% with DU-145 prostate; 32.4% in the assay with K-562 leukemia. For the same molecule, the growth is -20.5% (active) in the assay with MALME-3M melanoma; 56% with MDA-MB-231 breast; -45.2% (active) with RXF 393 renal; 49.4% in the assay on SF-268 CNS; 97.7% in the assay on SF-295 CNS; -53.4% (active) with SF-539 CNS. Moreover, the growth with UACC-257 melanoma was 50.4%; in the assay on M14 melanoma, 28.5%.

These data come from PubChem BioAssay (NCI).
